The nature of assay [1]: HepG2 liver cancer cell viability effects, profiling panel, resazurin fluorescence, 24 h, PK04 Diversity Set (AID 1172). The note with it: higher = more signal. A general note: The colour change of resazurin is a common sign of viable cells or microbes.
The nature of assay [2]: basal S. cerevisiae growth modulation, no modifier, primary screen, OD600, strain BY4716, 24 h, basal condition (AID 1173). As to conditions: OD600, 24 h, higher = more signal, called active from +8 up or from −8 down.
A short description of assay [3]: MM1S myeloma cell viability, profiling panel, resazurin fluorescence, basal, 24 h, PK04 Diversity Set (AID 1174).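 Note: MM1S multiple myeloma cell line.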 The note with it: higher = more signal, called active from +8 up or from −8 down.
Assay [4] addresses Dihydroorotate dehydrogenase (quinone), mitochondrial (Plasmodium falciparum (isolate 3D7)) (UniProt Q08210). Briefly: PfDHODH enzyme inhibitors, primary screen, biochemical, C-terminal His tag, absorbance 600 nm (AID 1175).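 Note: recombinant parasite enzyme with a five histidine tag at its C terminus.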 As to conditions: DCIP absorbance 600 nm, higher = more signal, called active from +8 up or from −8 down.
Assay [5] is described as follows: P. aeruginosa biofilm formation inhibitors, primary screen, strain PAO1, LB-PBS medium, absorbance 600 nm (AID 1176). As to conditions: P. aeruginosa PAO1 growth/biofilm, A600, 12 h; higher = more signal.
Assay [6] is described as follows: S. cerevisiae RM11-1a growth modifiers, primary screen, strain RM11-1a, OD600, basal, 24 h (AID 1177).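 Note: cultures grown under basal conditions with no added stressor.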 As to conditions: OD600, 24 h, higher = more signal, called active from +8 up or from −8 down.
A short description of assay [7]: E. coli acrAB mutant growth effects, primary screen, E. coli filamentation inducers, strain DRC39, OD650, 24 h (AID 1178).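 Note: growth measured as culture turbidity by optical density at 650 nm.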 As to conditions: higher = more signal, called active from +8 up or from −8 down.
Assay [8] in a line: E. coli acrAB mutant growth effects, primary screen, E. coli filamentation inducers, strain DRC39, OD650, 48 h (AID 1179).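 Note: screen aims at cell division blockers that make cells filament.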 The note with it: E. coli DRC39 delta-acrAB growth, higher = more signal, called active from +8 up or from −8 down.
The nature of assay [9]: RPMI8226 myeloma cell viability, profiling panel, resazurin fluorescence, basal, 24 h, PK04 Diversity Set (AID 1180).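 Note: RPMI8826 multiple myeloma cell line at 5000 cells per well.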 As to conditions: higher = more signal.
The target in assay [10] is E3 ubiquitin-protein ligase XIAP (Homo sapiens) (UniProt P98170). Briefly: XIAP binders, primary screen, biophysical, small-molecule microarray, fluorescence 635 nm (AID 1181).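 Note: score merges 667 nm emission and signal to noise over triplicate slides.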 The note with it: small-molecule microarray binding, higher = more signal.
E3 ubiquitin-protein ligase XIAP (Homo sapiens), sequence (P98170 whole entry, looked up): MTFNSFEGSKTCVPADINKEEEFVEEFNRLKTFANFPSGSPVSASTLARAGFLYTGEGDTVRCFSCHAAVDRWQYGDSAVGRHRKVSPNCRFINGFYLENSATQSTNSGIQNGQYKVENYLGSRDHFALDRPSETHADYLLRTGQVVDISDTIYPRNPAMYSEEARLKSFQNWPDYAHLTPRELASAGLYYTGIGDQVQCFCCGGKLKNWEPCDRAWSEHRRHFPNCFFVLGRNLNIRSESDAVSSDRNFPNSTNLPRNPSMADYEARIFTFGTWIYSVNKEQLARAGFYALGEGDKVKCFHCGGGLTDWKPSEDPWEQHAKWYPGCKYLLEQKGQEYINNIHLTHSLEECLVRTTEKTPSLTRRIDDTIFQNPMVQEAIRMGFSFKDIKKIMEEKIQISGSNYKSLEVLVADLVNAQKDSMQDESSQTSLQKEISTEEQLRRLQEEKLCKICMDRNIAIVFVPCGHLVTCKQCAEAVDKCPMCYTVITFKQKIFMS
Assay [11] relates to XIP peptide (Xip251-270) binding. Briefly: small-molecule binders of XIP peptide, primary screen, biochemical, small-molecule microarray, fluorescence 635/667 nm, 0.1 µg/mL protein (AID 1182). As to conditions: fluorescent protein binding, 635 nm, higher = more signal, called active from +8 up or from −8 down.
Another assay deals with XIP peptide (Xip251-270). In words: small-molecule binders of XIP peptide, primary screen, biochemical, small-molecule microarray, fluorescence 635/667 nm, 0.5 µg/mL protein (AID 1183). The note with it: small-molecule microarray binding, fluorescence 635 nm; higher = more signal.
A short description of assay [12]: Plasmodium falciparum growth inhibition, primary screen, strain 3D7, DAPI fluorescence, 100 nL (AID 1184).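 Note: parasites grown inside human red blood cells in medium with human serum.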 As to conditions: P. falciparum 3D7 growth, 3 d, higher = more signal.
Assay [13] deals with Homeobox protein Hox-A13 (Mus musculus) (UniProt Q62424). Briefly: inhibitors of HoxA13-DNA binding, primary screen, biochemical, fluorescence polarization, labeled oligonucleotide (AID 1185). The note with it: 15 min, higher = more signal, called active from +8 up or from −8 down. Background: Polarisation of emitted light reports the rotation of a fluorescent probe.
Homeobox protein Hox-A13 (Mus musculus), sequence (Q62424 whole entry, looked up): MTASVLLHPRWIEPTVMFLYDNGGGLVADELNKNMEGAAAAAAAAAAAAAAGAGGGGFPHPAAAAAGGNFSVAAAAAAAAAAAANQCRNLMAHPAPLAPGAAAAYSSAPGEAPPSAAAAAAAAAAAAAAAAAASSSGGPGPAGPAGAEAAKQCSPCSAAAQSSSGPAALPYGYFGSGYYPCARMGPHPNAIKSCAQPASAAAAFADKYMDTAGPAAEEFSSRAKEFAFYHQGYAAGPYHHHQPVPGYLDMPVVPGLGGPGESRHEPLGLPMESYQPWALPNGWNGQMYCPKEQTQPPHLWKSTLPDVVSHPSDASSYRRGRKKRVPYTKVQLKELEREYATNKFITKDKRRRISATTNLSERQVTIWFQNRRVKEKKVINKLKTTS
Assay [14] in a line: inhibitors of hydroxyurea-induced Chk1 phosphorylation, primary screen, imaging, HeLa, phospho-Chk1 antibody, percent positive cells (AID 1186). The note with it: hydroxyurea-induced phospho-Chk1 immunofluorescence imaging, higher = more signal.
A short description of assay [15]: inhibitors of hydroxyurea-induced Chk1 phosphorylation, primary screen, imaging, HeLa, phospho-Chk1 nuclear intensity (AID 1187). The note with it: hydroxyurea-induced phospho-Chk1 immunofluorescence imaging, higher = more signal.

The source made the active and inactive calls. Unless noted, the rule behind the calls is not given here.

Dihydroorotate dehydrogenase (quinone), mitochondrial (Plasmodium falciparum (isolate 3D7)), sequence (Q08210 whole entry, looked up): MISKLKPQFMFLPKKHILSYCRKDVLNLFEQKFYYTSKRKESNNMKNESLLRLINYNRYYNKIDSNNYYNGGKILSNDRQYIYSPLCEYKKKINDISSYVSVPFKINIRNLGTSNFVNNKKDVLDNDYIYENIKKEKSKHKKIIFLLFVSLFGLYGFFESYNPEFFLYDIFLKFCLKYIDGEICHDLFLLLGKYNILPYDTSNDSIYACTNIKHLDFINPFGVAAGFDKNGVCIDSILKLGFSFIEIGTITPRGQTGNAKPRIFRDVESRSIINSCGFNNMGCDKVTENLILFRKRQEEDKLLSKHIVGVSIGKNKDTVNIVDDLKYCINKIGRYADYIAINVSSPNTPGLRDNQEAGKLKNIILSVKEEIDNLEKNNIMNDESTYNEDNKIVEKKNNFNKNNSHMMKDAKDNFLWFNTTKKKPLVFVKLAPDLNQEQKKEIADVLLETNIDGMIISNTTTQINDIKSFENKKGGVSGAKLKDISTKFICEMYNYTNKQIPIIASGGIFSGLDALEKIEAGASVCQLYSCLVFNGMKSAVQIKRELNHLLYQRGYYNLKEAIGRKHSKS

With `CO[C@H]1O[C@H](CO)[C@@H](OC(=O)Nc2ccccc2)[C@@H]2OC(=O)[C@H](Cc3ccccc3)C/C=C/C[C@@H](Cc3ccccc3)C(=O)O[C@@H]12`, the z-score in [1] was -1.41; in assay [2], 0.411 (inactive); in [3], -3.52 (inactive); in assay [5] it was 0.385 (inactive); in assay [6], 0.887 (inactive); in assay [7] it was 1.04 (inactive). The z-score is 1.99 (inactive) in [8]; -2.26 in [9]; -1.42 in assay [12]; -2.64 (inactive) in assay [13]; -0.62 (inactive) in [14]; -0.628 (inactive) in [15]. The composite z-score was -1.69 (inactive) in [4], 0.288 in [10], 1.5 (inactive) in assay [11] and 0.539 with XIP peptide (Xip251-270).

For the molecule `COC(=O)[C@@]1(Cc2ccc(OC)cc2)[C@@H]2[C@@H](CC(=O)[C@H]2CC(=O)C(=O)N2CCCC2)CN1C(=O)c1ccccc1`, the z-score in assay [1] was -0.437; in assay [2], 0.442 (inactive); in assay [3], -0.526 (inactive); in assay [5], 0.274 (inactive); in [6] it was -0.148 (inactive); in assay [7] it was -0.415 (inactive). Further, the z-score is -0.394 (inactive) in [8]; -1.57 in assay [9]; -0.937 in assay [12]; -2.95 (inactive) in assay [13]; -0.961 (inactive) in assay [14]; -1.03 (inactive) in [15]. The composite z-score in [4] was -0.448 (inactive); in assay [10], -0.01; in [11], 0.506 (inactive); in the assay on XIP peptide (Xip251-270), 0.807.

For the molecule `O=C1c2ccccc2[C@@]2(Cc3ccccc3N(Cc3ccccc3)C2=O)[C@H](c2ccc(CO)cc2)N1Cc1ccccc1`, the z-score was -0.739 in assay [1]; -0.773 (inactive) in [2]; -0.851 (inactive) in assay [3]; 0.0714 (inactive) in assay [5]; -0.153 (inactive) in assay [6]; -0.0466 (inactive) in [7]. For the same molecule, the z-score is -0.0261 (inactive) in assay [8]; -0.982 in [9]; 1.37 in [12]; -0.928 (inactive) in assay [13]; 0.306 (inactive) in [14]; 0.435 (inactive) in [15]. In addition, the composite z-score in [4] was -2.87 (inactive); in assay [10], -0.0525; in assay [11], -0.348 (inactive); in the assay on XIP peptide (Xip251-270), -0.283.

Turning to `N#Cc1ccc(C(O)C2C=CC3C(=O)N(c4ccccc4)C(=O)C3N2Nc2ccc([N+](=O)[O-])cc2)cc1` (centres undefined), the z-score in assay [1] is -0.298; in assay [2], -0.0292 (inactive); in [3], -0.291 (inactive); in [5], 1.01 (inactive); in [6] it was -0.114 (inactive); in [7], -1.15 (inactive). The z-score is -0.224 (inactive) in [8]; -0.783 in assay [9]; -1.84 in [12]; -4.34 (inactive) in [13]; -0.138 (inactive) in [14]; -1.24 (inactive) in assay [15]. Also, the composite z-score in assay [4] was 0.154 (inactive); in assay [10] it was -0.162; in assay [11], 1.04 (inactive); with XIP peptide (Xip251-270) it was 0.807.

On to `C=C(COC)/C(=C/C[C@H](OC(=O)c1ccncc1)c1ccc(OCCO)cc1)c1cc(C(=O)OC)ccc1OC`, for which the z-score was 0.672 in [1]; 0.194 (inactive) in assay [2]; -0.163 (inactive) in [3]; -0.505 (inactive) in assay [5]; -0.402 (inactive) in [6]; -0.0988 (inactive) in assay [7]. The z-score in [8] was 0.33 (inactive); in assay [9], -0.316; in assay [12] it was -3.05; in [13] it was -4.65 (inactive); in [14], 0.203 (inactive); in assay [15] it was 0.159 (inactive). Moreover, the composite z-score in [4] is -1.46 (inactive); in [10], 0.177; in assay [11], -0.202 (inactive); with XIP peptide (Xip251-270), 0.667.

As to `NC(=O)NCC#Cc1ccc2c(c1)[C@]1(C(=O)N2)[C@H](C(=O)N2CCCCCCC2)[C@H]2C(=O)O[C@H](c3ccccc3)[C@H](c3ccccc3)N2[C@@H]1c1ccc(O)cc1`, the z-score in assay [1] was 0.0542; in assay [2], 0.319 (inactive); in assay [3], 0.678 (inactive); in assay [5], 1.92 (inactive); in assay [6], 0.0562 (inactive); in assay [7] it was 0.271 (inactive). The z-score in [8] was -0.194 (inactive); in assay [9], -0.018; in [12], 0.285; in assay [13] it was -0.376 (inactive); in assay [14], 0.0378 (inactive); in [15] it was -0.144 (inactive). Besides, the composite z-score is 0.246 (inactive) in assay [4], 0.751 in [10], 0.123 (inactive) in assay [11] and 0.833 in the assay with XIP peptide (Xip251-270).

In the case of `COc1ccc(CCNC(=O)[C@@]2(C)c3ccccc3C(=O)N(Cc3cc(C(F)(F)F)cc(C(F)(F)F)c3)[C@H]2c2ccc(CO)cc2)cc1`, the z-score was 0.0945 in [1]; 0.256 (inactive) in assay [2]; 0.084 (inactive) in assay [3]; 0.773 (inactive) in assay [5]; -0.147 (inactive) in [6]; 0.482 (inactive) in [7]. For the same molecule, the z-score in assay [8] is 0.282 (inactive); in [9], 0.639; in assay [12] it was -1.88; in [13], -2.88 (inactive); in assay [14] it was -0.0741 (inactive); in [15] it was 0.364 (inactive). Further, the composite z-score is -0.533 (inactive) in [4], 0.0512 in assay [10], 0.517 (inactive) in [11] and 0.702 in the assay with XIP peptide (Xip251-270).

On to `C=C(C(=O)CC[C@@H](OC(C)=O)c1cccc(OCCO)c1)C(C)C`, for which the z-score was -1.1 in [1]; -1.03 (inactive) in [2]; -0.353 (inactive) in [3]; 0.26 (inactive) in assay [5]; 1.11 (inactive) in assay [6]; -1.29 (inactive) in assay [7]. The z-score in [8] is -1.06 (inactive); in assay [9], 0.173; in assay [12], -1.01; in assay [13], -4.41 (inactive); in assay [14], -0.0088 (inactive); in assay [15], 0.158 (inactive). In addition, the composite z-score was -0.842 (inactive) in assay [4], 0.686 in [10], 0.723 (inactive) in assay [11] and 0.436 in the assay on XIP peptide (Xip251-270).

As to `COC(=O)c1c(CC[C@@H](CO)NC(=O)N[C@@H](Cc2ccccc2)Cn2cc(-c3cncn3C)nn2)oc(C(C)=O)c1C(=O)OC`, the z-score in assay [1] was -0.649; in [2], -0.615 (inactive); in [3], 0.448 (inactive); in assay [5], -1.25 (inactive); in [6], -0.688 (inactive); in assay [7] it was 0.681 (inactive). Besides, the z-score was 0.438 (inactive) in [8]; -0.332 in [9]; -2.06 in assay [12]; -4.35 (inactive) in assay [13]; -0.331 (inactive) in [14]; -0.0353 (inactive) in assay [15]. For the same molecule, the composite z-score is -2.95 (inactive) in [4], 0.14 in assay [10], 0.606 (inactive) in [11] and 0.851 in the assay with XIP peptide (Xip251-270).

The values above are taken from PubChem BioAssay.
